# Results published in PubChem BioAssay AID1224858 (National Center for Advancing Translational Sciences (NCATS), 2016).
# Results filed as inconclusive are left out. A call without a number means that no potency is given here. Active and inactive are the calls of the source. Calls come from the whole dose curve; as a rule, active = well fitted inhibition curve with a large enough effect; inconclusive = small, poorly fitted or top-dose-only effect; inactive = no such curve, though single readings can be large or run the other way.
# Assay: Confirmation assay for measurement of the activity of small molecule inhibitors on Zika virus induced Caspase-3 activity in human astrocytes
# Settings: ZIKV-induced caspase-3/7 luminescence, 6 h; series mostly up to 46.1 µM
# Excerpt: National Center for Advancing Translational Sciences [NCATS] Johns Hopkins University School of Medicine Florida State University Assay Overview: Increase in the Caspase-3 activity indicates an activation of apoptosis cell death pathway caused by Zika virus infection in certain types of neuronal cells including human neural progenitor cells (hNPCs), astrocytes, and astrocytoma cell line (SNB-19). This cell-based caspase-3 activity assay measures the increased caspase-3 activity in the human astrocytes after a 6-hour Zika virus infection with a luminescence readout. A decrease in the luminescence signal in this assay by small molecule treatment indicates an inhibitory effect of that small molecule on the Zika virus induced caspase-3 activity that may correlate with its effect on reduction of Zika virus caused cell death.
# Assay Protocol Summary: The medium for astrocytes contains AM basal medium (ScienCell, Cat.# 1801), AGS (ScienCell, Cat.# 1801), 10% FBS, and 1% Pen/Strep. A Caspase-Glo 3/7 assay kit (catalog number G8092; Promega, Madison, WI) was used to detect caspase-3 activity induced by Zika virus infection in human cells. The reagent mixture was reconstituted as described in the protocol from the manufacturer. Polystyrene tissue culture treated and PDL coated white plates were obtained from Greiner Bio-One (Monroe, NC). Cells were seeded in 384- or 1536-well assay plates and cultured at 37 C with 5% CO2 for 16 to 20 hours. The typical cell seeding density in the 1536-well plate assay is 350 cells/well in 3 ul medium for astrocytes in tissue culture treated plates. Compounds were added to cells and incubated for one hour before addition of ZIKV solution to cells (2 FFU/cell). After incubation at 37 C with 5% CO2 for 6 hours, the reagent mixture of Caspase-Glo 3/7 assay kit was added to each well, followed by incubation at room temperature for 30 minutes. The luminescence intensity of the assay plates was measured using a ViewLux plate reader (PerkinElmer). Data were normalized by using the cell-containing wells without ZIKV as a negative control (0% induction of caspase 3/7 activity) and wells containing ZIKV infected cells (Caspase-3 activity induced) as a positive control (100% induction of caspase 3 activity). The percentage inhibitions of the increased Caspase-3 activity by small molecule inhibitors were then calculated.
row,SMILES,Potency
1,O=c1oc2cc(O)ccc2s1,inactive
2,Cc1ccc2c(n1)Oc1ccc(C(C)C(=O)OCC(=O)N(C)C)cc1C2 (stereo not given),19.5 µM (active)
3,COc1cccc(-c2cc(=O)c3ccccc3o2)c1N,6.9 µM (active)
4,O=C(/C=C/c1ccc(O)cc1)c1ccc(O)cc1O,2.75 µM (active)
5,Nc1cc(C(F)(F)F)ccc1S,inactive
6,CC(=O)Oc1ccccc1C(=O)Nc1ncc([N+](=O)[O-])s1,1.58 µM (active)
7,CCCCC1C(=O)N(c2ccccc2)N(c2ccc(O)cc2)C1=O (stereo not given),inactive
8,Cc1oncc1C(=O)Nc1ccc(C(F)(F)F)cc1,3.88 µM (active)
9,O=C(O)c1cccc(-c2noc(-c3ccccc3F)n2)c1,3.88 µM (active)
10,O=C(Nc1ccc(C(=O)O)c(O)c1)c1ccccc1,4.89 µM (active)
11,CC1(C)Cc2c(sc(NC(=S)NC(=O)c3ccccc3)c2C(=O)O)CO1,inactive
12,Cc1c(N)c(=O)n(-c2ccccc2)n1C,inactive
13,CC(=Cc1ccccc1)C=C1SC(=S)N(CC(=O)O)C1=O,19.5 µM (active)
14,C/C(=N\O)c1ccc(OCC(=O)N2CCCCC2)cc1,9.75 µM (active)
15,Nc1ccc2c(c1)CN1C(=O)c3ccccc3C1=N2,2.13 µM (active)
16,O=C(CS)Nc1ccccc1,inactive
17,O=C1NC(=O)C(=Cc2ccc(-c3ccc(F)cc3)o2)S1,12.3 µM (active)
18,Nc1ccc(N=Nc2ccccc2)c(N)n1,15.5 µM (active)
19,CC(=C(CCOC(=O)C(C)C)SSC(CCOC(=O)C(C)C)=C(C)N(C=O)Cc1cnc(C)nc1N)N(C=O)Cc1cnc(C)nc1N,inactive
20,COc1ccc(NC(=O)/C=C/c2ccc(Cl)cc2)cc1,3.88 µM (active)

row,SMILES,Potency
1,Cc1ccc(C(=O)c2ccc(CC(=O)O)n2C)cc1,inactive
2,COc1ccc(CC2=NN3C([C@@H](CCc4ccccc4)[C@@H](C)O)=NC(C)C3C(=O)N2)cc1OC (stereo not given in full),inactive
3,O=C(Oc1ccccc1)c1cccc(C(=O)Oc2ccccc2)c1,6.31 µM (active)
4,CCN1/C(=C/C=C/c2sc3ccccc3[n+]2CC)Sc2ccccc21,inactive
5,Cc1[nH]c(C=C2C(=O)Nc3ccccc32)c(C)c1CCC(=O)O,inactive
6,Nc1ccc(O)c(C(=O)O)c1,inactive
7,CCN1CCC(n2cc(CNc3cc(Cl)c4ncc(C#N)c(Nc5ccc(F)c(Cl)c5)c4c3)nn2)CC1,inactive
8,CC[C@]1(O)C[C@H]2CN(CCc3c([nH]c4ccccc34)[C@@](C(=O)OC)(c3cc4c(cc3OC)N(C=O)[C@H]3[C@@](O)(C(=O)OC)[C@H](OC(C)=O)[C@]5(CC)C=CCN6CC[C@]43[C@@H]65)C2)C1,inactive
9,CC=CC[C@@H](C)C(=O)[C@H]1C(=O)N[C@@H](C(C)C)C(=O)N(C)CC(=O)N(C)[C@@H](CC(C)C)C(=O)N[C@@H](C(C)C)C(=O)N(C)[C@@H](CC(C)C)C(=O)N[C@@H](C)C(=O)N[C@H](C)C(=O)N(C)[C@@H](CC(C)C)C(=O)N(C)[C@@H](CC(C)C)C(=O)N(C)[C@@H](C(C)C)C(=O)N1C,inactive
10,C[C@@H](N)c1ccc(C(=O)Nc2ccnc3[nH]ccc23)cc1,inactive
11,CN(C)c1cc(NC(=O)CNC(C)(C)C)c(O)c2c1C[C@@H]1C[C@H]3[C@H](N(C)C)C(=O)C(C(N)=O)=C(O)[C@@]3(O)C(=O)C1=C2O,inactive
12,N[C@H](CSC(c1ccccc1)(c1ccccc1)c1ccccc1)C(=O)O,inactive
13,CNC1[C@H](O)C(O[C@@H]2C(O)C(O[C@H]3O[C@H]([C@@H](C)NC)CC[C@H]3N)[C@@H](N)C[C@H]2N)OC[C@]1(C)O (stereo not given in full),inactive
14,Cc1c(C(=O)O)c(O)cc2c1C(=O)c1c(O)c([C@@H]3O[C@H](CO)[C@@H](O)[C@H](O)[C@H]3O)c(O)c(O)c1C2=O,inactive
15,O=c1cc(-c2ccccc2)oc2cc(O)c(O)c(O)c12,inactive
16,CN(C)CCCSc1ccccc1NC(=O)/C=C/c1ccccc1,13.8 µM (active)
17,Cc1ccc(O)c(N=Nc2ccccc2)n1,1.73 µM (active)
18,CC(=O)Oc1cccc2c1C(=O)c1c(OC(C)=O)cc(C(=O)O)cc1C2=O,15.5 µM (active)
19,Cc1c(NC(=O)c2ccc(C(C)(C)C)cc2)cccc1-c1cn(C)c(=O)c(Nc2ccc(C(=O)N3CCOCC3)cc2)n1,inactive
20,Nc1ncnc2c1ncn2[C@@H]1O[C@@H](CO)[C@H](O)[C@H]1O,inactive
